Records with an inconclusive call do not appear. Active and inactive are the calls of the source. Unless noted, the call rests on the fitted dose curve; in most records, active means well fitted curve in the direction sought with a large enough effect; inconclusive means small, poorly fitted or top-dose-only effect, or another doubt; inactive means no such curve, though single readings can be large; an effect the other way counts as inactive or inconclusive.
Legend:
[1] = Cell Viability - BJ (AID 421; calls by dose curve;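 further: potency means the concentration at half of the fitted maximal effect; cells exposed to compound for 40 hours at 37 °C before readout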); conditions: BJ fibroblast viability, qHTS
Procedure, shortened: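 Quantitative HTS: ATP depletion in BJ cells after 40 hr compound exposure in complete culture medium, detected with CellTiter-Glo; AC50 from standard Hill fits.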

[2] = Cell Viability - Jurkat (AID 426;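 active means dose-dependent loss of cell ATP signal giving a full or clear fitted curve, ranked by lower potency value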; further: potency means the concentration at half of the fitted maximal effect); conditions: qHTS
Procedure, shortened: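 Seed 5000 Jurkat E6-1 cells/well; add compound; incubate 40 hr at 37 °C; add CellTiter-Glo; wait 20 min at room temperature; read luminescence. Fit concentration-response with Hill equation for AC50.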

[3] = Cell Viability - Hek293 (AID 427;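 active means compounds whose dose-response curve shows a full or clear partial loss of cell viability, called from curve shape rather than a numeric limit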;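 further: potency means the concentration at half of the fitted maximal effect; cells exposed to compound for 40 hours at 37 °C before reading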); conditions: qHTS
Procedure, shortened: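 AC50 values derive from Hill-modelled concentration-response of ATP-based luminescence, normalized between DMSO-only and 100 uM tamoxifen controls. Cells were exposed in complete culture medium for 40 hr at 37 °C before detection.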

[4] = Cell Viability - HepG2 (AID 433; calls by dose curve;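 further: potency means the concentration at half of the fitted maximal effect; potency for ATP loss meaning cytotoxicity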); conditions: qHTS
Procedure, shortened: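 ATP luminescence (CellTiter-Glo) after 40 h compound exposure, 37 °C, HepG2, 1500 cells/well, complete medium. Normalized: DMSO = basal, 100 uM tamoxifen = 100% inhibition. AC50 via standard Hill equation.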

[5] = Cell Viability - MRC5 (AID 434; calls by dose curve;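 further: potency means the concentration at half of the fitted maximal effect; potency reflects cytotoxicity seen as loss of intracellular ATP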); conditions: MRC5 lung fibroblast viability, qHTS
Procedure, shortened: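 MRC5 normal human lung fibroblasts, 1500 cells/well, exposed to compound for 40 hr at 37 C. Cellular ATP was read by CellTiter-Glo luminescence; data normalized to DMSO and 100 uM tamoxifen, with AC50 from Hill fits.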

[6] = Cell Viability - SK-N-SH (AID 435; calls by dose curve; further: potency means the concentration at half of the fitted maximal effect); conditions: SK-N-SH neuroblastoma cell viability qHTS
Procedure, shortened: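 CellTiter-Glo ATP luminescence, 20 min RT read; cells pre-plated 5 hr, compound 40 hr at 37 °C, 1500 cells/well, complete medium. Normalized DMSO = 0, 100 uM tamoxifen = 100% inhibition; Hill-fit AC50.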

[7] = Cell Viability - N2a (AID 540);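 further: plate controls were DMSO alone for no effect and tamoxifen control for full effect; nearly all actives have a fitted effect of over 45% in size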
Procedure, shortened: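 First, 1500 N2a cells per well incubate 5 hr at 37 °C; next, compounds are added and incubated 40 hr at 37 °C; finally CellTiter-Glo is added and luminescence read after 20 min, with AC50 derived by Hill modeling.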

[8] = Cell Viability - SH-SY5Y (AID 544); conditions: SH-SY5Y neuroblastoma cell viability; at 92.2 µM (top of the series);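 further: 0% = DMSO alone and -100% = 100 µM tamoxifen; nearly all actives have a fitted effect of over 55% in size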
Procedure, shortened: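 Cytotoxicity is scored as a concentration-dependent fall in intracellular ATP in human SH-SY5Y cells treated 40 hr in complete culture medium. Potency is expressed as AC50 from a Hill equation fit.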

[9] = Cell Viability - Renal Proximal Tubule (AID 545);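 further: 0% = DMSO only and -100% = 100 µM tamoxifen; nearly all actives have a fitted effect of over 40% in size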
Procedure, shortened: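 Rat kidney proximal tubule cells, freshly isolated; 1000 cells/well, 5 hr settle, compound 40 hr 37 °C. CellTiter-Glo 20 min RT, luminescence read. AC50 by standard Hill fit.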

[10] = Cell Viability - Mesenchymal (AID 546);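 further: cells exposed to compound for 40 hours before reading; 0% = DMSO only and -100% = 100 µM tamoxifen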
Procedure, shortened: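 Human kidney mesenchymal cells from normal renal glomeruli, 1000 cells/well, rested 5 hr at 37 °C, then treated 40 hr at 37 °C in complete medium. Cellular ATP read by CellTiter-Glo luminescence; AC50 from Hill-equation fits.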

[11] = Cellular Toxicity (caspase-3) HepG2 (AID 654);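 further: cells exposed to compound for 16 hours before reading; 0% = DMSO alone and 100% = caspase signal from 100 µM tamoxifen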
Procedure, shortened: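 qHTS, HepG2, 1500 cells/well, complete medium; cpd 16 h 37 °C; Caspase-Glo 3/7, 20 min RT; lum. Norm: DMSO vs 100 uM tamoxifen; AC50 Hill fit.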

[12] = Cellular Toxicity (caspase-3) Jurkat (AID 655);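 further: cells exposed to compound for 16 h at 37 °C before reading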
Procedure, shortened: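 Luminescent caspase-3/7 readout (aminoluciferin substrate cleavage) in human T-cell leukemia Jurkat cells after 16 hr compound exposure. Concentration-response normalized to DMSO and 100 uM tamoxifen; AC50 by standard Hill equation.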

[13] = Cellular Toxicity (caspase-3) HUV-EC-C (AID 656);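 further: 0% = DMSO basal and 100% = 100 µM tamoxifen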
Procedure, shortened: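 Luminescent caspase-3/7 activation (aminoluciferin substrate cleavage) in HUV-EC-C cells after 16 hr compound exposure, 37°C. Signal normalized to DMSO basal and 100 uM tamoxifen as 100%; AC50 from concentration-response fitted with the Hill equation.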

[14] = Cellular Toxicity (caspase-3) SHSY5Y (AID 657)
Procedure, shortened: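 Luminescent caspase-3/7 readout (aminoluciferin release) in SH-SY5Y cells after 16 h compound exposure in complete medium. Activity scaled between DMSO basal and 10 uM staurosporine as 100%; concentration-response fitted to Hill equation for AC50.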

[15] = Cellular Toxicity (caspase-3) BJ (AID 658);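 further: 0% = DMSO basal and 100% = 10 µM staurosporine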
Procedure, shortened: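 BJ human foreskin fibroblasts, 1000 cells/well, treated 16 hours at 37 °C in complete medium; caspase 3/7 activity by Caspase-Glo luminescence after 1 hr at room temperature. Normalized to DMSO and 10 uM staurosporine; AC50 from Hill fits.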

[16] = Cellular Toxicity (caspase-3) MRC-5 (AID 659);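 further: 0% = DMSO basal and 100% = 10 µM staurosporine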
Procedure, shortened: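 MRC-5 human normal lung fibroblasts, 1500 cells/well, treated 16 h at 37 °C in complete medium. Caspase 3/7 measured by Caspase-Glo luminescence after 1 h at room temperature. Normalized to DMSO and 10 uM staurosporine; AC50 from Hill fit.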

[17] = Cellular Toxicity (caspase-3) Mesangial (AID 660);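 further: combined caspase 3 and 7 activity read by Caspase-Glo luminescence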
Procedure, shortened: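 Concentration-response qHTS: compound-induced rise in caspase 3/7 luminescence in human mesangial cells after 16 h, normalized to DMSO and 100 uM tamoxifen controls.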

[18] = Cellular Toxicity (caspase-3) SK-N-SH (AID 661);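 further: 0% = DMSO basal and 100% = 10 µM staurosporine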
Procedure, shortened: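 Caspase 3/7 activation is measured as a luminescence increase from aminoluciferin released by substrate cleavage in SK-N-SH cells after 16 hr compound treatment; values are AC50 from concentration-response curves.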

[19] = Cellular Toxicity (caspase-3) H-4-II-E (AID 663);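 further: 0% = DMSO basal and 100% = 100 µM tamoxifen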
Procedure, shortened: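 Rat hepatoma H-4-II-E cells (1500/well) plated 5 hr, then exposed to compound titrations for 16 hr at 37 °C. Caspase-Glo 3/7 luminescence read after 20 min at RT; data normalized to DMSO and 100 uM tamoxifen, AC50 from Hill fits.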

[20] = Cellular Toxicity (caspase-3) Hek293 (AID 664);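 further: cells exposed to compound for 16 h at 37 °C before readout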
Procedure, shortened: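 Activation of caspase-3/7 is measured as increased luminescence from cleaved peptide-aminoluciferin substrate in HEK293 cells treated 16 hours at 37 °C. AC50 values come from Hill-equation fits of concentration-response data.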

[21] = Cellular Toxicity (caspase-3) N2a (AID 665);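 further: compound exposure lasted 16 h at 37 °C before readout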
Procedure, shortened: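 Plated mouse neuroblastoma N2a cells received titrated compounds for 16 h in complete medium. Caspase activity was then detected with a peptide-aminoluciferin luminescent reagent.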

[22] = Cellular Toxicity (caspase-3) NIH 3T3 (AID 666);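 further: 0% = DMSO basal and 100% = 100 µM tamoxifen stimulation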
Procedure, shortened: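 Concentration-response qHTS in NIH 3T3 mouse fibroblasts scores caspase-3/7 activation as rising luminescence after 16 hr compound exposure. Signals are scaled between DMSO-only and 100 uM tamoxifen.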

[23] = Cellular Toxicity (caspase-3) Renal Proximal Tubule (AID 667);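 further: cells exposed to compound for 16 hours at 37 °C before detection; 0% = DMSO basal and 100% = 10 µM staurosporine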
Procedure, shortened: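 Luminescent caspase 3/7 signal from peptide-aminoluciferin cleavage measures apoptosis in freshly isolated rat kidney proximal tubule cells after 16 h compound exposure. Concentration-response data are normalized to DMSO and 10 uM staurosporine, and AC50 values come from Hill equation fits.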

[24] = MultiTox-Fluor Cytotoxicity Assay - LYMP1-001 - Dead Cells (AID 946);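 further: 0% = DMSO and 100% = tetraoctylammonium bromide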
Procedure, shortened: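 In this qHTS, 15 uM tetraoctylammonium bromide defined 100% and DMSO defined basal activity. Lymphoblastoid cells (LYMP1-001, 2500 per well) received compound for 16 hr at 37 C before a fluorogenic dead-cell substrate readout at 485/520 nm.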

[25] = MultiTox-Fluor Cytotoxicity Assay - LYMP1-001 - Live Cells (AID 947);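 further: 0% = DMSO only and full inhibition = tetraoctylammonium bromide control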
[26] = Cell Viability - LYMP1-002 - Assay at 16 hr (AID 948);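 further: 0% = DMSO alone and full effect = 92 µM tetraoctylammonium bromide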
Procedure, shortened: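 LYMP1-002 human lymphoblastoid cells, 2500/well; 5 hr 37 C; cpd 16 hr 37 C; CellTiter-Glo 30 min RT; luminescence (ATP). Concentration-response, Hill-fit AC50. Pos ctrl tetraoctylammonium bromide.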

[27] = MultiTox-Fluor Cytotoxicity Assay - LYMP1-002 - Live Cells (AID 955); further: on the % scale 0 is the no-effect control and ±100 the full control effect
Procedure, shortened: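 Cytotoxicity in the human lymphoblastoid line LYMP1-002 is measured as loss of live-cell protease activity after 16 h treatment in complete culture medium. AC50 is derived from Hill-equation fits of qHTS concentration-response data.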

[28] = MultiTox-Fluor Cytotoxicity Assay - LYMP1-002 - Dead Cells (AID 960);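 further: 0% = DMSO and 100% = tetraoctylammonium bromide; nearly all actives have a fitted effect of over 60% in size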
Procedure, shortened: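 Acute cytotoxicity in a human lymphoblastoid line is scored as rising dead-cell protease signal after 16 hr exposure at 37 C, measured fluorometrically (485/520).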

[29] = MultiTox-Fluor Cytotoxicity Assay - LYMP1-003 - Dead Cells (AID 961);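 further: 0% = DMSO and 100% = tetraoctylammonium bromide; nearly all actives have a fitted effect of over 70% in size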
Procedure, shortened: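 Acute toxicity is scored as increased dead-cell protease activity in human lymphoblastoid LYMP1-003 cells after 16 h compound exposure in complete culture medium. Activity is normalized to DMSO basal and 15 uM tetraoctylammonium bromide as full response.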

[30] = MultiTox-Fluor Cytotoxicity Assay - LYMP1-003 - Live Cells (AID 962);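 further: 0% = DMSO only and full loss = 92 µM tetraoctylammonium bromide; cytotoxic hits lower the live-cell protease signal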
Procedure, shortened: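 Cells plated at 2500 per well and incubated 5 hr; compounds added and incubated 16 hr at 37 C; MultiTox-Fluor reagent added for 60 min at room temperature; fluorescence of liberated AFC measured at 405/510 nm.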

[31] = Cell Viability - LYMP1-003 - Assay at 24 hr (AID 963);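 further: plate controls were DMSO only for no effect and tetraoctylammonium bromide positive control for full effect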
Procedure, shortened: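 Acute toxicity in LYMP1-003 lymphoblastoid cells: 24 hr compound treatment at 37 C, ATP measured with CellTiter-Glo after 30 min at room temperature. AC50 derived by fitting the Hill equation to qHTS titrations.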

[32] = Cell Viability - LYMP2-003 (AID 965);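 further: cells exposed to compounds for 24 h before reading; 0% = DMSO only and full effect = 92 µM tetraoctylammonium bromide; nearly all actives have a fitted effect of over 50% in size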
Procedure, shortened: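 CellTiter-Glo luminescence (cellular ATP) after 24 h compound exposure at 37 C in complete medium; 2500 cells/well, 5 h settling beforehand. Concentration-response fitted to standard Hill equation for AC50. Tetraoctylammonium bromide served as positive control.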

[33] = Cell Viability - LYMP2-004 (AID 966);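 further: plate controls were DMSO only for no effect and tetraoctylammonium bromide control for full effect; nearly all actives have a fitted effect of over 65% in size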
Procedure, shortened: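 Acute toxicity is scored as a concentration-dependent drop in intracellular ATP, quantified by luciferase luminescence, in human lymphoblastoid cells exposed to compound for 24 hr. AC50 derives from Hill-equation modelling.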

[34] = Cell Viability - LYMP2-005 (AID 967);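 further: plate controls were DMSO only for no effect and 92 µM tetraoctylammonium bromide control for full effect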
Procedure, shortened: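 Steps: seed 2500 LYMP2-005 cells/well, incubate 5 h at 37 C, add compound, incubate 24 h at 37 C, add CellTiter-Glo, wait 30 min at RT, read luminescence. Concentration-response data fitted to Hill equation for AC50.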

[35] = Cell Viability - LYMP2-009 (AID 968);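 further: 0% = DMSO alone and the full-kill end = tetraoctylammonium bromide at 92 µM; nearly all actives have a fitted effect of over 55% in size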
[36] = Cell Viability - LYMP2-011 (AID 969);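 further: 0% = DMSO only and full inhibition = 92 µM tetraoctylammonium bromide; nearly all actives have a fitted effect of over 60% in size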
Procedure, shortened: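 Acute toxicity is scored as a concentration-dependent drop in intracellular ATP of a human lymphoblastoid line after 24 hr treatment. Values are AC50s modeled with the Hill equation.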

[37] = Cell Viability - LYMP2-013 (AID 970);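 further: 0% = DMSO only and full inhibition = tetraoctylammonium bromide control; nearly all actives have a fitted effect of over 55% in size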
Procedure, shortened: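 Acute toxicity was measured in human lymphoblastoid cells (2500/well) exposed to compound titrations for 24 hr, with ATP luminescence (CellTiter-Glo) as read-out and AC50 fitted by Hill equation.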

[38] = Cell Viability - LYMP2-015 (AID 971);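 further: 0% = DMSO only and full effect = 92 µM tetraoctylammonium bromide; nearly all actives have a fitted effect of over 55% in size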
Procedure, shortened: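 Acute toxicity was scored as a concentration-dependent drop in intracellular ATP in lymphoblastoid cells after 24 hr compound exposure in complete medium. Detection used CellTiter-Glo luciferase luminescence.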

[39] = Cell Viability - LYMP2-017 (AID 972)
Procedure, shortened: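 Steps: plate 2500 lymphoblastoid cells per well; incubate 5 hr at 37 C; add compound across a concentration series and incubate 24 hr at 37 C; add CellTiter-Glo and read luminescence after 30 min at room temperature; fit Hill curves for AC50.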

[40] = Cell Viability - LYMP2-019 (AID 973)
Procedure, shortened: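 Cells plated at 2500/well and allowed 5 hr at 37 C before compound addition. After 24 hr incubation, CellTiter-Glo reagent was added, plates sat 30 min at room temperature, and luminescence was recorded.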

[41] = Cell Viability - LYMP2-021 (AID 974)
Procedure, shortened: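 Concentration-response cytotoxicity in a human lymphoblastoid line: 24 hr treatment at 37 C in complete culture medium, tetraoctylammonium bromide as positive control, luminescent ATP quantitation as viability measure.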

CO[C@H]1/C=C/O[C@@]2(C)Oc3c(C)c(O)c4c(O)c(c(/C=N/N5CCN(C)CC5)c(O)c4c3C2=O)NC(=O)/C(C)=C\C=C\[C@H](C)[C@H](O)[C@@H](C)[C@@H](O)[C@@H](C)[C@H](OC(C)=O)[C@@H]1C
active: viability change, negative = cytotoxic [8] -92.1%
inactive: Potency [1] > 92 µM | Potency [2] > 92 µM | Potency [3] > 92 µM | Potency [4] > 92 µM | Potency [5] > 92 µM | Potency [6] > 92 µM | outcome [7] | outcome [9] | outcome [10] | outcome [11] | outcome [12] | outcome [13] | outcome [14] | outcome [15] | outcome [16] | outcome [17] | outcome [18] | outcome [19] | outcome [20] | outcome [21] | outcome [22] | outcome [23] | outcome [24] | outcome [25] | outcome [26] | outcome [27] | outcome [28] | outcome [29] | outcome [30] | outcome [31] | outcome [32] | outcome [33] | outcome [34] | outcome [35] | outcome [36] | outcome [37] | outcome [38] | outcome [39] | outcome [40] | outcome [41]
